Screening data from PubChem BioAssay.
BRCA1 expr up – increases BRCA1 expression. MCF7-BRCA1-FFLuc reporter, luminescence, 48 h; response scale: scaled: vehicle 0%, 10 µM genistein 100%. Potency, µM (series often up to 46.1 µM), most hits filed as activators. 380,000 compounds, 1.1% hits; further: nearly all actives have a fitted effect of over 80% in size
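48 h compound treatment of MCF7-BRCA1-FFLuc cells (phenol-red free MEM, 37 °C), then 15 min with luciferase substrate and luminescence imaging.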
PTHR1 agonist – PTHR1 (human) receptor agonism; 410,000 compounds, 0.075% hits; HEK293 GP2 PTHR1 cells, GloSensor cAMP luminescence, 1 h; AID 743266; Q03431; Potency, µM (top dose mostly 115 µM), actives largely listed as activators; further: nearly all actives have a fitted effect of over 55% in size
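HEK-293-derived GP2 cells expressing PTHR1 and a GloSensor cAMP reporter, 3,000/well, plated overnight, given luciferin plus IBMX (each 0.5 mM as added) for 1 h at 37 °C, then compound for 1 h at 37 °C. Luminescence was read after 15 min at room temperature.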
D3 ag – activates the human D3 dopamine receptor | P35462 | D3R DiscoveRx beta-arrestin cells, luminescence, 90 min | max activation, % | AID 652048 | 410,000 compounds, 0.58% hits; in the data active means max activation above about 30%
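Agonist mode: compounds and dopamine controls were applied to plated cells for 90 min at 37 degrees C after an overnight attachment at 1500 cells/well. Luminescent read-out followed 30 - 60 minutes at room temperature with DiscoveRx detection reagent.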
B2AR arrestin – agonists driving beta-arrestin recruitment to human beta2-adrenergic receptor | 330,000 compounds, 0.02% hits | Potency, µM (series often up to 46.1 µM), usual class: activators | beta-arrestin recruitment to beta2AR, cell-based reporter | P07550; further: nearly all actives have a fitted effect of over 65% in size
Target sequence (P07550 whole entry, looked up): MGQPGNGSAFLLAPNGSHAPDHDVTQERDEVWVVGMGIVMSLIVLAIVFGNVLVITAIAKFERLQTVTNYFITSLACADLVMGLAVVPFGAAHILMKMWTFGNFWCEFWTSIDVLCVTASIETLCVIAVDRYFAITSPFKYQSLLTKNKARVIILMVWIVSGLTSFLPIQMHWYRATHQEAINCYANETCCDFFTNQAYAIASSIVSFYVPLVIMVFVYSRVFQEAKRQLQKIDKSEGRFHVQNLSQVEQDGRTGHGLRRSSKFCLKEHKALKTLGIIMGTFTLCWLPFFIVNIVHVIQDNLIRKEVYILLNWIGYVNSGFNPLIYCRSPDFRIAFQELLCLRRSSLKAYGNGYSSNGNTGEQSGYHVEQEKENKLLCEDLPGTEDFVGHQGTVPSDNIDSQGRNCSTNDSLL
DRD3 antagonist – D3 dopamine receptor (human) antagonism | D3R cells, DiscoveRx beta-arrestin luminescence, antagonist mode; hits give low values | max response, negative = inhibition, % | 360,000 compounds, 2.5% hits | AID 652054; in the data active means max response below about -50%; inconclusive means no clear call, values can overlap the other calls
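Cells plated overnight at 1500 cells/well, then exposed to library compounds with dopamine controls for 90 minutes at 37 degrees C. DiscoveRx reagent added for 30–60 minutes at room temperature; luminescence read, quantitative HTS format.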
RGS4 inh – inhibitors of human regulator of G protein signaling 4; Transcreener GDP fluorescence polarization, RGS4-accelerated GTP hydrolysis; Potency, µM (doses to about 114 µM), hits mostly inhibitors; AID 504845; 390,000 compounds, 0.039% hits; further: nearly all actives have a fitted effect of over 75% in size
Target sequence (P49798 whole entry, looked up): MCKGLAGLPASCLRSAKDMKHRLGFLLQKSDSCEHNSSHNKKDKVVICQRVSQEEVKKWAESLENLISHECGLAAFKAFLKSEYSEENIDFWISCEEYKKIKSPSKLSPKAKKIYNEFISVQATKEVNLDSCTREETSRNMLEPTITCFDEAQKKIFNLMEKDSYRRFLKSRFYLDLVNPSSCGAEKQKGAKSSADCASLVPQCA
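MLSMR compounds (23 nl, pin-transferred) preincubated 10 min at room temperature with a 500nM (2x) first reagent, then RGS4 at 900nM (2x) plus Transcreener GDP mix added; fluorescence polarization (620/688 nm) read before and after 90 min at 30 °C.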
Of the large screens only hits and unclear results are named; the others gave an inactive call. Compounds with a hit are over-represented: about 3.7% of the library has one in this group of screens. Unless noted, the call rests on the fitted dose curve; in most records, active means well fitted curve in the direction sought with a large enough effect; inconclusive means small, poorly fitted or top-dose-only effect, or another doubt; inactive means no such curve, though single readings can be large; an effect the other way counts as inactive or inconclusive.

CC(C)(C)NCC(O)CSc1nc(-c2ccc(C(N)=O)s2)cs1 (stereo not drawn)	none (no result: BRCA1 expr up, PTHR1 agonist, B2AR arrestin, DRD3 antagonist, RGS4 inh)
COC(=O)CCNC(=O)N1CCN(c2nnc(C)c3c(C)n(-c4ccc(Cl)cc4)nc23)CC1	none (no result: BRCA1 expr up, B2AR arrestin, DRD3 antagonist)
N=C1S/C(=C\c2cn[nH]c2-c2ccc(F)cc2)C(=O)N1c1ccccc1F	BRCA1 expr up 7.1µM
CC(C)C(=O)Nc1cccc(C(=O)OCC(=O)c2ccc(Cl)cc2Cl)c1	D3 ag 31
Nn1c(COc2ccc(Cl)cc2)nc2ccccc2c1=O	BRCA1 expr up 5.6µM
COc1cc(OC)c(NC(=O)c2noc3c2CSc2ccccc2-3)cc1Cl	PTHR1 agonist inconclusive, D3 ag 34 (no result: BRCA1 expr up, B2AR arrestin, DRD3 antagonist)
Nc1nc(SCc2ccccc2Cl)[nH]c(=O)c1-c1ccccc1	none
CCN(CC)S(=O)(=O)c1ccc(-c2nnc(SCc3nnc(-c4ccc(C)cc4)o3)n2CC)cc1	none
CC(C)(O)[C@H]1Cc2cc3ccc(=O)oc3cc2O1	BRCA1 expr up inconclusive
CC(=O)NCC1CCCN(Cc2cn(-c3ccccc3F)nc2-c2cc(C)sc2C)C1 (stereo not drawn)	none
CCCC[C@@H]1CNC(=O)C(=O)N1CCCc1cc(OC)c(OC)c(OC)c1	D3 ag 30
CC(C)c1ccc(-c2csc3ncnc(N4CCN(C)CC4)c23)cc1	DRD3 antagonist -72
COc1ccc(OCC(O)CNCCOc2ccccc2OC)c(C(C)(C)C)c1 (stereo not drawn)	DRD3 antagonist -81, RGS4 inh inconclusive
Cc1ccc(S(=O)(=O)N2CCc3cc(C(=O)Nc4ccc(C)c(C)c4)ccc32)cc1	none (no result: BRCA1 expr up, B2AR arrestin, DRD3 antagonist)
Cc1ccc2c(=O)[nH]c(Cc3ccccc3C(=O)O)nc2c1	D3 ag 40
CCCS(=O)(=O)NC(=O)C1(C)CCN(C(=O)c2cc(C)on2)C1 (stereo not drawn)	none (no result: B2AR arrestin, RGS4 inh)
CCOc1ccccc1CNC(=O)C1CCN(c2nnc(C)c3c(C)n(-c4ccc(C)cc4)nc23)CC1	none
COc1cccc(-c2cc(C(=O)NCc3ccco3)no2)c1	BRCA1 expr up 7.9µM
Cc1ccc(S(=O)(=O)NC(=O)C2(C)CCN2C(=O)C2CCCCC2)cc1 (stereo not drawn)	none (no result: B2AR arrestin, RGS4 inh)
Cc1nonc1NC(=O)OCCN1CCOC1=O	none
COc1ccc(-c2nc(Cn3c(SCc4cccc(F)c4)nc4cccnc43)c(C)o2)cc1	none (no result: BRCA1 expr up, B2AR arrestin, DRD3 antagonist)
COc1ccc(N2C(=O)N3[C@H](c4cccc(C)c4)[C@@H]4C(=O)N(Cc5ccccc5)C(=O)[C@@H]4[C@]3(Cc3ccccc3)C2=O)cc1	D3 ag 31
Cc1[nH]c2ccccc2c1C(C#N)(C#N)C1C(=O)c2ccccc2C1=O	DRD3 antagonist -88.8
CC(=O)CCc1ccc(OCC(O)CNCCOc2ccc(C)cc2)cc1 (stereo not drawn)	D3 ag 51
COc1ccc([N+](=O)[O-])cc1NC(=O)c1cn(-c2ccc(Cl)cc2)c(=O)c2ccccc12	DRD3 antagonist -53
O=C(CN1CCN(c2ccc(O)cc2)CC1)N1CCc2ccccc21	DRD3 antagonist inconclusive
CCOC(=O)c1ccc(NCc2cccnc2)cc1	BRCA1 expr up inconclusive
CCN1CCCC1CNC(=O)c1cc(S(=O)(=O)CC)ccc1OC (stereo not drawn)	none (no result: BRCA1 expr up, PTHR1 agonist, B2AR arrestin, DRD3 antagonist, RGS4 inh)
CCOC(=O)N1CCc2c(sc3c2c(=O)n(-c2ccccc2C(F)(F)F)c(=O)n3Cc2ccccc2C)C1	PTHR1 agonist inconclusive (no result: BRCA1 expr up, B2AR arrestin, DRD3 antagonist)
Cc1cc(=O)[nH]c(N=N/C(=N/Nc2ccc(O)cc2)c2ccccc2)n1	DRD3 antagonist -101.5
CCOc1ccccc1CNC(=O)CCC(=O)N1CCSc2ccccc21	none (no result: BRCA1 expr up, B2AR arrestin, DRD3 antagonist)
CC(=O)c1ccc(-c2csc(N3CCC(C(N)=O)CC3)n2)cc1	none (no result: BRCA1 expr up, PTHR1 agonist, D3 ag, DRD3 antagonist, RGS4 inh)
COc1ccccc1N1CCN(Cc2nc(N)nc(Nc3ccc(C)c(Cl)c3)n2)CC1	none
Fc1ccc(OCc2nc(-c3cccs3)no2)cc1	BRCA1 expr up 7.9µM
CC(NC(=O)CN1CCN(c2ncccn2)CC1)c1ccc(F)cc1 (stereo not drawn)	none
COCC(C)NC(=O)c1cc(-c2cccc(OC)c2)on1 (stereo not drawn)	BRCA1 expr up 10µM
CCc1cccc(NC(=O)CN(C)S(=O)(=O)c2cnc[nH]2)c1	DRD3 antagonist -52.3
CCOc1ccc(OC(=O)NC(c2ccccc2)C(Cl)(Cl)Cl)cc1 (stereo not drawn)	none
O=C(CCN1C(=O)/C(=C/c2cccs2)SC1=S)N1CCCCC1	D3 ag 33.6
COc1ccc(CNC(=O)c2cc(-c3ccc(OC)c(OC)c3)nc3n[nH]c(-c4ccc(C)cc4)c23)cc1	none (no result: BRCA1 expr up, B2AR arrestin, DRD3 antagonist)
O=C(Nc1ccc2c(c1)OCO2)c1ccc2c(c1)OCO2	none
CCC(C)(C)n1nnnc1C(c1cc2ccc(OC)cc2[nH]c1=O)N1CCN(C2CCCCC2)CC1 (stereo not drawn)	DRD3 antagonist -64
C[C@H](CO)N1C[C@H](C)[C@H](CN(C)C(=O)c2ccc3ccn(C)c3c2)OCc2cnnn2CCCC1=O	none (no result: B2AR arrestin, RGS4 inh)
Cc1ccc(NC(=O)c2ncn(CC(=O)N3CCN(c4ccccn4)CC3)n2)cc1C	none
c1ccc(C(Cc2nc(-c3ccccn3)no2)c2ccccc2)cc1	DRD3 antagonist inconclusive
Cc1ncoc1C(=O)Nc1ccccc1C(N)=O	DRD3 antagonist -100
C=CCn1c(SCC(=O)NCCCC)nc2scc(-c3ccco3)c2c1=O	RGS4 inh inconclusive
CN1CCN(/C(=N\O)c2nonc2N)CC1	DRD3 antagonist -68
COCCCN(C(=O)C1=COCCO1)c1c(N)n(Cc2ccccc2)c(=O)[nH]c1=O	none (no result: B2AR arrestin, RGS4 inh)
CCN1C(=O)[C@H]2[C@@H](c3ccc(C)cc3)N3C(=O)N(c4ccc(OC)cc4)C(=O)[C@@]3(CC)[C@H]2C1=O	D3 ag 46
CCOC(=O)N1CCC(NCCNC(=O)c2ccc(F)cc2)CC1	none
O=C(Nc1cccc(-c2ccc(N3CCOCC3)nn2)c1)c1cccc(Cl)c1	BRCA1 expr up 7.1µM (no result: B2AR arrestin, RGS4 inh)
CCSc1nc2ccccc2n1C(=O)/C=C/c1ccc(OC)c(OC)c1	B2AR arrestin inconclusive, DRD3 antagonist -51
COc1ccc(NC(=O)c2ccc3c(c2)N(C)CCS3)cc1	BRCA1 expr up 10µM
COc1ccc(C2CC(=O)c3cnc(Nc4cc(C)cc(C)c4)nc3C2)cc1 (stereo not drawn)	D3 ag 49
COc1ccc(-c2nc3c(C)cc(Br)cn3c2CC2CCCCC2)cc1OC	none (no result: B2AR arrestin, RGS4 inh)
CCCCn1c(NC(=S)Nc2ccccc2)nc2ccccc21	D3 ag 32
C=C(C)C1CC=C(CN2CC(C)OC(C)C2)CC1 (stereo not drawn)	none
